From PubChem BioAssay (NCI)
Several values for one entry are separate records, joined by “and”; a condition that tells them apart may be missing. Equal values may be shown once. The panel holds about 83,000 compounds, 20% with a hit somewhere; the sample as a whole holds those more often.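 Method: cells in 96-well plates; compound added at one concentration; 48 h incubation; percent growth measured; values under 10 scored active.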 Unmarked numbers belong to inactive results. Activity calls are given as the source filed them.

system: MDA-MB-468 breast; experiment: NCI-60 one-dose screen, 48 h (100 = growth as untreated, 0 = no growth, -100 = all killed); settings: 10 µM unless noted

| SMILES | growth |
| --- | --- |
| CC(O)(CC(=O)CC(=O)c1ccccc1)c1ccccc1 (stereo not given) | 94.9% and 101% |
| CC1(C)CC(=O)C2=C(C1)OC1=C(C(=O)CC(C)(C)C1)C2c1ccc(OCc2cn(-c3ccc(F)cc3F)nn2)cc1 | 103% |
| ONc1nc(NO)c2[nH]cnc2n1 | 47.6% |
| COc1cc(-c2nc(-c3ccccc3)[nH]c2-c2ccnc(NCCCNS(=O)(=O)c3ccc(C(F)(F)F)cc3)n2)ccc1Cl | 14% and 41.9% |
| Cc1ccc(C(=O)C2C(=O)C3CCC2C3)cc1 (stereo not given) | 100% |
| C/C(CCC(=O)O)=N/Nc1ccc([N+](=O)[O-])cc1 | 83.7% |
| C/C=C/C=C1\C[C@H]2CO[C@H](O2)C1=O | 103% |
| CCOC(=O)c1ccc2c(c1)c1c(C)c3cccnc3c(C)c1n2C | 64.4% |
| O=C(CCCCCCC(=O)Nc1ccc2c(c1)/C(=C/c1ccc[nH]1)C(=O)N2)NO | 22.9% |
| O=C(c1ccccc1)c1cccc(C(Br)Br)c1 | 92.5% |
| COC(=O)c1ccc2[nH]c(O)c(C(=Nc3ccc(N(C)C(=O)CN4CCN(C)CC4)cc3)c3ccc(CCO)cc3)c2c1 | 37.7% |
| O=C1C(Cl)=C(NCCN2CCOCC2)C(=O)c2ncccc21 | -74.1% (active) |
| Clc1ccc2c(c1)N(c1ncnc3ccc(-c4cnc5[nH]ncc5c4)cc13)CC2 | 3.65% (active) |
| COc1ccc(/C(=C2/O[C@@H]([C@H]3COC(C)(C)O3)[C@H]3OC(C)(C)O[C@@H]23)c2cc(OC)c(OC)c(OC)c2)cc1O | 113% |
| CCOC(=O)c1ccc2[nH]c(-c3ccccc3)cc(=O)c2c1 | 105% |
| CCOC(=O)c1c(-c2ccc(O)cc2)c(C#N)c2c(C#N)c(N)nn2c1N | 35.2% |
| O=S(=O)(c1cccc(NC2=Nc3cccc4cccc2c34)c1)N1CCCC1 | 36.4% |
| Nc1ncnc2c1ccn2-c1cccc(NC(=O)c2ccc(N3CCOCC3)c(C(F)(F)F)c2)c1 | 40.3% |

| SMILES | growth |
| --- | --- |
| Brc1cccc(-c2cc(-c3ccc4nccnc4c3)[nH]n2)c1 | 22.9% [25 µM] |
| Cn1c(=O)c2c(nc(Cl)n2CCl)n(C)c1=O | 106% |
| Cc1cc2c(C(C)C)c(O)c(O)c(C=NCCCCCCC(=O)O)c2c(O)c1-c1c(C)cc2c(C(C)C)c(O)c(O)c(C=NCCCCCCC(=O)O)c2c1O | 30.4% |
| CS(=O)(=O)c1ccc(-c2cc(-c3nnc(SCC(=O)Nc4ccc(C(=O)/C=C/c5ccc(Cl)cc5)cc4)n3-c3ccccc3)c3ccccc3n2)cc1 | 93.2% |
| COC(=O)/C=C1/CCC2C3CCC4=CC(=O)C(Br)CC4(C)C3C(=O)CC12C (stereo not given) | 13.9% |
| c1csc(-c2cnc3nonc3n2)c1 | 67.5% |
| CCCCCCN1C(=O)C2=C(c3ccc(Cl)cc3)Nc3c(c(C)nn3-c3ccccc3)C2c2ccccc21 (stereo not given) | 84.5% |
| ClCC1(Cn2cnc3c(Cl)nc(Cl)nc32)COC1 | 19.4% |
| Cc1cc(-c2ccccc2)on1 | 109% |
| CC(=O)Nc1ccc(S(=O)(=O)NC2CCCCC2)cc1 | 93.9% |
| O=C(O)c1ccc(CO)o1 | 103% |
| Cc1nn(-c2ccccc2)c(-n2ccnc2)c1/C=N/Nc1nc(-c2ccc(F)cc2)cs1 | 27.3% |
| C=CCC(CCC(CC=C)C(=O)OCC)C(=O)OCC (stereo not given) | 108% |
| Cc1nc(-c2ccccc2O)ccc1C(=O)N=Nc1c(O)[nH]c2ccc(Br)cc12 | 90.2% |
| COC(=O)c1cc(=O)nc(N/N=C/c2ccc(C)cc2)s1 | 110% |
| CCOc1ccc(C(CN2CCOCC2)C(C)=O)cc1OC (stereo not given) | 13.9% |
| CC(=O)N[C@H](C(=O)N[C@@H](CCCNC(=N)N)C(=O)N[C@@H](CCCCN)C(=O)N[C@@H](CCCNC(=N)N)C(=O)N[C@]1(C)CCCCCC/C=C\CCC[C@@](C)(C(=O)N[C@@H](CCCNC(=N)N)C(=O)N[C@@H](CCC(=O)O)C(=O)N[C@@H](CC(C)C)C(=O)N[C@H](C(=O)N[C@@H](CCC(=O)O)C(N)=O)C(C)C)NC(=O)[C@H](CCC(N)=O)NC(=O)[C@H](CC(C)C)NC(=O)[C@H](CC(C)C)NC(=O)[C@H](CCCNC(=N)N)NC(=O)[C@H](CCCNC(=N)N)NC(=O)[C@H](CC(C)C)NC1=O)C(C)C | 20.5% |
